From PMC4552634, “A New Set of Chemical Starting Points with Plasmodium falciparum Transmission-Blocking Potential for Antimalarial Drug Discovery” (PLoS ONE, 2015)
In all, about 13,000 compounds went through this assay and about 3,200 (25%) showed an effect of 50% or more. The list shows a part of the results.

The compounds below were run on P. falciparum stage V gametocytes. Settings: 48 h, 5 µM; inhibitor.
Set-up: BacTiter-Glo ATP luminescence viability of purified stage V gametocytes in 384-well plates, per cent inhibition versus DMSO

| Structure (SMILES) | % Inhibition [%] |
| --- | --- |
| COc1ccc2nc3cc(Cl)ccc3c(Nc3ccc(Sc4ccc(Nc5c6ccc(Cl)cc6nc6ccc(OC)cc56)cc4)cc3)c2c1.Cl [TCMDC-137673] | -84.83 |
| CN1CCN(c2cc(-c3ccncc3)nc(-c3cccnc3)n2)CC1 [TCMDC-125596] | 38.53 |
| Nc1ccnc(N2CCC(CCOc3ccnc4cc(Cl)ccc34)CC2)c1 [TCMDC-141365] | -42.39 |
| O=C(/C=C/c1ccc(Cl)c(Cl)c1)N1CCC(CN2CCC(c3c[nH]c4ncccc34)CC2)CC1 [TCMDC-139846] | 9.268 |
| Cc1cc(CN2CCCC(OC(c3ccc(F)cc3)c3ccc(F)cc3)C2)ccc1O (stereo not drawn) [TCMDC-136168] | 43.13 |
| COc1cccc(CNc2noc(-c3c(-c4ccccc4)noc3C)n2)c1OC [TCMDC-134204] | 10.03 |
| O=C(Nc1ccccc1)Nc1ccc(-c2cccc(-c3nc4ccc(C(F)(F)F)cc4[nH]3)c2)cc1 [TCMDC-133153] | -37.9 |
| NC(N)=Nc1nc(-c2cccc(NC(=O)Cc3ccccc3)c2)cs1 [TCMDC-139599] | 13.87 |
| Cc1cc(N(C)C)nc(Nc2ccc(NC(=O)c3c(F)cccc3Cl)cc2)n1 [TCMDC-124976] | 3.565 |
| Cc1ccc(-n2c(=O)c3c(n4c(SC(C)C)nnc24)-c2ccccc2CC32CCCCC2)cc1 [TCMDC-125077] | -67.75 |
| CNCCNCc1cccc(-c2cccc(-c3nc4ccc(C(F)(F)F)cc4[nH]3)c2)c1 [TCMDC-132827] | 52.85 |
| Clc1cc2c(Nc3ccc(Oc4ccccc4)cc3)ccnc2cc1-c1ccc(CNCCN2CCOCC2)o1 [TCMDC-138464] | 21.03 |
| COc1ccc2ncc(OC)c(CCN3CC[C@@H](NCc4ccc5c(n4)NC(=O)CS5)[C@H](O)C3)c2n1 [TCMDC-134668] | 10.18 |
| CCN(CC)CCN(Cc1ccc(-c2ccc(C(F)(F)F)cc2)cc1)C(=O)Cn1c(CCc2ccc(F)c(C#N)c2)nc(=O)c2ccccc21 [TCMDC-140957] | 85.6 |
| CC(C)c1sc(N2CCN(C)CC2)nc1C(=O)NCCc1ccc(Br)cc1 [TCMDC-134294] | 2.102 |
| C[C@@H](CNc1ccnc(Nc2ccc3[nH]c(=O)[nH]c3c2)n1)c1ccccc1 [TCMDC-136803] | -37.25 |
| CCCCCN1CCC(NS(=O)(=O)c2ccc(C(=O)Nc3cccc(C(F)(F)F)c3)cc2)C1 (stereo not drawn) [TCMDC-132771] | 83.46 |
| CC(C)(C)COC(=O)c1ccc(NC(=O)N[C@@H](Cc2ccc(O)cc2)C(=O)NC2CCN(Cc3ccc(O)cc3)C2)cc1 (stereo partly drawn) [TCMDC-135356] | -84.6 |
| CCCCCN1CCCC1CNS(=O)(=O)c1cccc(C(=O)Nc2cccc(C#N)c2)c1 (stereo not drawn) [TCMDC-133690] | -52.73 |
| Cc1c(OC(C)C)nc2ccccc2c1C(=O)N[C@H](c1cccc(F)c1)C1CC1 [TCMDC-135994] | -18.71 |
| COc1ccc(NC(=O)Nc2ccc(-c3ccccc3)cc2)cc1Cn1nc(Cl)c(N2CCCNCC2)cc1=O [TCMDC-141724] | 21.4 |
| Cc1ccc(NC(=O)c2ccc(NCCCN(C)Cc3ccccc3)c([N+](=O)[O-])c2)cc1F [TCMDC-125686] | 12.99 |
| COc1ccc(CNC2CCN(C)CC2)cc1-c1ccc(S(=O)(=O)NC2CCC2)c(C)c1 [TCMDC-132270] | 86.28 |

| Structure (SMILES) | % Inhibition [%] |
| --- | --- |
| Cc1[nH]cnc1-c1cccc(NC(=O)c2cc3ccccc3s2)c1 [TCMDC-140418] | -4.001 |
| CCOc1cc(C(=O)NCCN(CC)c2cccc(C)c2)ccc1-c1nc2ccc(Cl)cc2[nH]1 [TCMDC-140916] | -6.076 |
| CCN(CC)CCN(Cc1ccc(-c2ccc(C(F)(F)F)cc2)cc1)C(=O)Cn1cc(Cc2cnn(C)c2)c(=O)nc1/C=C/c1ccc(F)cc1 [TCMDC-140741] | 95.48 |
| O=C(C=Cc1cccs1)Nc1ccc(-c2nc3ccccc3[nH]2)cc1 [TCMDC-123926] | -97.24 |
| CC(C)/C(=C(/F)CN1C(=O)C(NC(=O)c2cc3ccccc3[nH]2)C(=O)N(c2ccccc2)c2ccccc21)c1ccccc1 (stereo not drawn) [TCMDC-131897] | 34.22 |
| COc1cc(C(=O)N2C(c3nccs3)C(C(=O)N(OC)C(C)c3ccccc3)CC2(CC(C)C)C(=O)OC(C)(C)C)ccc1C(C)(C)C (stereo not drawn) [TCMDC-135187] | 35.9 |
| O=C(C=Cc1ccc(Br)cc1)NC1CCC(CN2CCC(c3c[nH]c4ccccc34)CC2)CC1 (stereo not drawn) [TCMDC-139948] | 31.75 |
| c1cc2nc(CCCCc3nc4ccc(C5=N[C@H]6CCCC[C@H]6N5)cc4[nH]3)[nH]c2cc1C1=N[C@H]2CCCC[C@H]2N1 [TCMDC-137233] | 16.03 |
| CCN(CC1CCN(CC2(O)CCOCC2)CC1)c1cc(C)nc(Nc2ccc(Cl)cc2)n1 [TCMDC-133808] | 30.17 |
| COc1ccc(NC(=O)Nc2ccc(C)c(-c3ccc(C(=O)Nc4ccncc4)cc3)c2)cc1 [TCMDC-133705] | 11.61 |
| CN1CCC(N(Cc2ccc(-c3ccc(C(F)(F)F)cc3)cc2)C(=O)Cn2c(SCc3cccc(F)c3F)cc(=O)c3c2CCC3)CC1 [TCMDC-141319] | 92.96 |
| CCC(CC)n1c(C)cc2c3c(N)nc(N)nc3ccc21 [TCMDC-137283] | 15.6 |
| NCCC(=O)Nc1ccc(-c2cnc3[nH]cc(-c4ccc(C(=O)O)cc4)c3c2)cn1 [TCMDC-136494] | 31.68 |
| CC(Cc1ccc(OCc2ccccc2)cc1)Nc1nc2ccccc2c(=O)[nH]1 (stereo not drawn) [TCMDC-131532] | -11.7 |
| COc1ccc2nccc([C@@H](O)CN3CCC(NC(=O)[C@@H]4Cc5ccccc5CN4C(=O)OC(C)(C)C)CC3)c2c1 [TCMDC-141035] | 29.65 |
| Fc1ccc(Nc2ccnc3cc(-c4cccc(CN5CCCCC5)c4)ccc23)c(Cl)c1 [TCMDC-138418] | 24.75 |
| CCN(CC)CCCN(C(=O)Nc1cc(F)cc(F)c1)c1nc(-c2ccc(F)cc2)cs1 [TCMDC-136665] | -54.99 |
| CCOc1ccc(Cc2c(C)nc3nc(N)nc(N)c3c2C)cc1 [TCMDC-137655] | 8.912 |
| CC(C)[C@H](NC(=O)c1c(F)cccc1F)C(=O)Nc1ccc(Cc2nc3ccccc3s2)cc1 [TCMDC-125031] | 63.22 |
| O=c1[nH]c(NCCCNCc2cc3c(Cl)cc(Cl)cc3[nH]2)nc2ccsc12 [TCMDC-139925] | -0.4742 |
| O=C(NCc1ccc(C(F)(F)F)cc1)c1cccc(-c2nnc(-c3cccc(-c4cncnc4)c3)o2)c1 [TCMDC-134944] | 18.23 |
| NC(=O)c1cccc(C(=O)Nc2cccc(-c3csc(-c4nc5ccccc5[nH]4)c3)c2)c1 [TCMDC-132399] | -9.606 |
| CCN(CC)Cc1ccc(OC)c(-c2cc3c(-c4ccc(C(=O)O)c(C(C)C)c4)ccnc3[nH]2)c1 [TCMDC-135051] | 59.03 |

| Structure (SMILES) | % Inhibition [%] |
| --- | --- |
| Cc1cccc2nc(-c3cccc(-c4cccc(NC(=O)NC5CC5c5ccccc5)c4)c3)[nH]c12 (stereo not drawn) [TCMDC-133254] | -21.78 |
| O=C(NC1CCN(CC2(c3ccccc3F)CCCC2)CC1)c1ccn[nH]1 [TCMDC-124837] | 65.27 |
| CCCCCn1c(Sc2ccc(C#N)c([N+](=O)[O-])c2)nnc1-c1cccc(Cl)c1 [TCMDC-135593] | -8.18 |
| CCOc1c(CNCCCNc2nc3ccccc3[nH]2)cc(Br)cc1OC [TCMDC-140089] | 52.36 |
| NC1=NC(c2ccccc2)(c2ccccc2)C(=O)N1CCOc1ccccc1 [TCMDC-136493] | -46.39 |
| CCCN1CCC=C(c2cccc(Nc3nccc(Nc4cc(OC)ccc4C)n3)c2)C1 [TCMDC-138668] | 37.96 |
| CCN(CC)CCCC(C)Nc1cc(C)nc2cc(Cl)ccc12 (stereo not drawn) [TCMDC-124246] | 33.92 |
| CC(C)CN(C)c1ncnc2c1nc(-c1cncc(C#N)c1)n2CCNCc1ccccc1 [TCMDC-136555] | 12.57 |
| CC(C)C[C@@H](NC(=O)OC(C)(C)C)C(=O)Nc1ccc(Cc2ccc(NC(=O)[C@@H](CC(C)C)NC(=O)OC(C)(C)C)cc2)cc1 [TCMDC-131869] | -46.99 |
| COc1cc(NC(=O)/C=C/c2ccccc2OC(F)(F)F)cc(OCCN2CCC(O)(c3ccccc3)CC2)c1 [TCMDC-140935] | -5.416 |
| CN1CCC(C(=O)N(Cc2ccc(-c3ccc(CNCCc4ccccc4)cn3)cc2)C2CCN(Cc3ccccc3)CC2)CC1 [TCMDC-141552] | 110.4 |
| CC[C@H]1CN(Cc2ccccc2Br)CC[C@H]1CCCc1ccnc2ccc(O)cc12 [TCMDC-140335] | -7.327 |
| CN(C)Cc1cccc(-c2ccc3ccnc(N)c3c2)c1 [TCMDC-136795] | 100.3 |
| CCCCc1ccc2[nH]cc(C3=CCN(C)CC3)c2c1Br [TCMDC-138963] | 18.47 |
| CCOC(=O)C1=C(C)NC(C)=C(C(=O)OCC)C1(C(=O)OCc1ccccc1)c1cccc(C(F)(F)F)c1 [TCMDC-132060] | -16.58 |
| CCCCC(=O)Nc1nc2ccc([N+](=O)[O-])cc2s1 [TCMDC-123686] | -7.174 |
| Oc1ccc2c(c1NCC1CCCCC1)CCCC2 [TCMDC-138157] | -18.15 |
| COc1ccc2nc(C)cc(NCc3ccc4ccccc4c3)c2c1.Cl [TCMDC-138977] | 6.085 |
| CC(=Nc1ccc(Cl)c(Cl)c1)N(C)C [TCMDC-137438] | -6.563 |
| COCCNCc1ccc(-c2ccc(CNc3ccc4ncccc4c3)cc2)cc1 [TCMDC-140723] | 92.65 |
| COc1ccccc1CCNc1nc(C)cc(N[C@@H](CC(C)C)C(=O)NCc2cccs2)n1 [TCMDC-134806] | 64.45 |
| CCC(C)NC(=O)Nc1ccc(-c2cccc(-c3nc4ccccc4[nH]3)c2)cc1 (stereo not drawn) [TCMDC-133241] | 3.681 |
| O=C(Nc1cccc(CN2CCN(Cc3ccc(O)cc3)CC2)c1)c1ccc(Cl)c(Cl)c1 [TCMDC-134619] | -11.77 |
